In this experiment the target is Guanine nucleotide-binding protein G(i) subunit alpha-3 (Rattus norvegicus) (UniProt P08753). In words: inhibitors of GIV peptide binding to Galpha-i3, confirmation, biochemical, fluorescence polarization, FITC-GIV peptide, rat Galphai3 (AID 1259350).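 Further: lower mP means peptide displaced from Galphai3 so more inhibition.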 The conditions noted are these: at 100 µM, hits give low values. On the technique in general: In fluorescence polarisation assays a small probe gives low polarisation when free and higher when bound to something large.
Sequence of Guanine nucleotide-binding protein G(i) subunit alpha-3 (Rattus norvegicus) (P08753 whole entry, looked up): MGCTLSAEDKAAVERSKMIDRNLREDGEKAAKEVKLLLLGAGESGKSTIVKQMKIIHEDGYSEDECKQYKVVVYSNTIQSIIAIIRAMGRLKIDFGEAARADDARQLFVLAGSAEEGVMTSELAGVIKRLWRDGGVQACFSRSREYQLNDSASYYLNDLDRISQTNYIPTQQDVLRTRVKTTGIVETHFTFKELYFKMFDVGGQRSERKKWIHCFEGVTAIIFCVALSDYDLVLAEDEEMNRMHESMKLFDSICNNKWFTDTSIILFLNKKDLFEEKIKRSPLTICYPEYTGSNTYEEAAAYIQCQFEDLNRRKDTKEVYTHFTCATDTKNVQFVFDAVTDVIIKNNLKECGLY

SMILES strings stand for the structures. The list shows a part of the results. Active and inactive are the calls of the source.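 How the source made its calls: active means inhibition score of 15 or more, meaning 100 minus mean polarization as percent of control over three replicates; inactive means the rest.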

The results in this text go back to PubChem BioAssay AID1259350 (ICCB-Longwood Screening Facility, Harvard Medical School, 2017).

Take `Cc1ccc(C(=O)N2CCc3cc(CNC(=O)c4ccc(Br)cc4)ccc32)cc1`: the fluorescence polarization is 85.2 mP (inactive).
As for `CCOc1cc(/C=C2/C(=O)N(c3nn[nH]n3)N=C2C)cc(Cl)c1OCC`, the figure is 69.8 mP (inactive).
As for `Cc1ccc(N2C(=O)/C(=C/c3ccc(OCC(=O)O)c(Br)c3)C(=O)NC2=S)cc1`, the figure is 60.7 mP (active); as for `COc1ccccc1N1C(=O)/C(=C/c2ccc(Cl)cc2)C=C1c1ccccc1`, 77.8 mP (inactive).
Regarding `COc1ccccc1CNc1ncc2nc(-c3ccccc3)oc2n1`, the fluorescence polarization is 63.8 mP (inactive).
Under `Cc1ccc(NC(=O)c2nc[nH]c2C(=O)N2CCCCC2)c(C(=O)c2ccccc2)c1` stands 54.4 mP (active); under `O=C(O)c1cc(NS(=O)(=O)c2ccc3c(c2)CCCC3)cnc1N1CCOCC1`, 43 mP (active); under `O=C(O)c1c2ccccc2[nH]c2c1oc1cc(=O)ccc12`, 71.6 mP (inactive).
As for `N#CSc1cc(SC#N)c(N)nc1N`, the figure is 25.2 mP (active).
On to `CCC(=O)N1CCc2cc(N3CC(C(=O)N4CCN(C(C)C)CC4)CC3=O)ccc21` (centres undefined), for which the fluorescence polarization was 64.3 mP (active).
In the case of `CCOC(=O)C1=C(C)N(c2ccc(OC)cc2)C(=O)/C1=C\c1ccco1`, the fluorescence polarization was 77.8 mP (inactive).
Under `O=C(O)CCC(C(=O)O)N1C(=O)/C(=C\c2ccco2)SC1=S` (centres undefined) stands 41.8 mP (active); under `CC(=O)Nc1ccc(Nc2c3c4c(cccc4[nH]c2=O)C(=O)c2ccccc2-3)cc1`, 39.3 mP (active); under `N#CC(C#N)=C(C#N)/C=C/n1c2ccccc2c2ccccc21`, 50.6 mP (active).
Under `COc1ccc(Nc2cc(C(=O)NCCCN(C)c3ccccc3)c3ccccc3n2)c(OC)c1` stands 84 mP (inactive); under `CC(=O)Oc1cccc2c1C(=O)C=CC2=O`, 73.2 mP (inactive).
As for `COC1=C(N2CCOCC2)C(=O)c2ccccc2C1=O`, the fluorescence polarization is 68 mP (inactive).
For `Cc1nn(-c2ccccc2)c2sc(-c3noc(-c4ccccc4F)n3)cc12`, the fluorescence polarization was 78.5 mP (inactive).
Consider `Cn1cccc1/C=C1\C(=O)NC(=S)N(c2ccccc2)C1=O`, for which the fluorescence polarization was 51.3 mP (active).
For `CC1=NOC(=O)C1C(c1cccc(Br)c1)c1c(C)[nH]n(-c2ccccc2)c1=O` (centres undefined), the fluorescence polarization was 37.2 mP (active).
Under `COc1ccc(N=Nc2c(-c3ccc(OC)cc3)[nH]oc2=O)cc1` stands 72.7 mP (inactive); under `CCOC(=O)c1nc2cc(C)c(C)cc2nc1NC1CCCCC1`, 88.9 mP (inactive); under `O=C(NN=c1c(=O)c2ccccc2c1=O)c1ccncc1`, 66.7 mP (inactive).
Turning to `COC(=O)Cn1nc2c(-c3nc(-c4ccc(Cl)cc4)no3)cccn2c1=O`, the fluorescence polarization was 83.1 mP (inactive).
